We go through 43 sequences from paper PMC7819943, “Rice protein-binding microarrays: a tool to detect cis-acting elements near promoter regions in rice”.

Over roughly 35,000 sequences, “fluorescence intensity (a.u.)” has its median near 10,000; the highest 2% begin near 52,000. For the sample, the highest values were picked, then their nearest neighbours and some sequences at random.

In the test the target is T1, OsWOX13 (Oryza sativa, UniProt Q5QMM3 1-267).
T1 sequence: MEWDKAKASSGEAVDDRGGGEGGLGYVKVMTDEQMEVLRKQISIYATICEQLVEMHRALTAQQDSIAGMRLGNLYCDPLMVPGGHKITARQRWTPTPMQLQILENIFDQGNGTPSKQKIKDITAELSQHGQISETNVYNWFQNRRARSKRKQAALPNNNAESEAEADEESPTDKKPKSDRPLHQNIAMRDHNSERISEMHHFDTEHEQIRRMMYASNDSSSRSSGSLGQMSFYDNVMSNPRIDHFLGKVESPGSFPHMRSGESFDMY
In words: protein-binding microarray (RPBM); PBS, 2% BSA, 51.3 ng/ul salmon testes DNA, 50 uM zinc acetate, 200 nM TF, 25 C, 1 h; high values mean tight binding. The following applies: protein: recombinant; tags: N-terminal polyhistidine and DsRed monomer fusion (pET32a); label: CyDye5-dUTP incorporated in the synthesized complementary strand; 3' TTTTT single-stranded linker to array surface; dsDNA, one strand shown. The essentials:
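Polyhistidine-tagged DsRed fusions of transcription factors, joined at the N-terminus, were expressed in E. coli BL21-CodonPlus and isolated on Ni–NTA. They were incubated at 200 nM for 1 h at 25 °C on a custom Agilent array, double-stranded and BSA-blocked, in PBS with 2% BSA, salmon testes DNA and 50 µM zinc acetate. The binding signal is per-feature fluorescence intensity (arbitrary units) read on an Axon 4000B scanner after washing.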
On to “GATATAATTGGTATTATTACTAGGTTGGTGTGATATCCTACGGAGTCACCTAGTGCAG”, for which the binding signal was 27400 fluorescence intensity (a.u.). The value for “CATATTAATTGTTAAAGTTGTCATCATCCAAATTGTTATACGGAGTCACCTAGTGCAG” was 11100 fluorescence intensity (a.u.); that for “ACATTTGTGATTTTCCTAGGTAATGGTGAGATTTTATAGGCGGAGTCACCTAGTGCAG” was 3220 fluorescence intensity (a.u.). The figure for “TGGATGATTGGTGAGATAGGTGTTCCTTATAATTATAGGGCGGAGTCACCTAGTGCAG” is 54800 fluorescence intensity (a.u.). The value for “CACAGAATCCTTAATTAATTATATACATATATTGATCATGCGGAGTCACCTAGTGCAG” was 16200 fluorescence intensity (a.u.); that for “ACTGTGACACATGATGAACTGTTTATTTTGCATGATCTATCGGAGTCACCTAGTGCAG” was 5480 fluorescence intensity (a.u.). As to “GGCGTATTTCCCAATCATTGTGCGGTCCAAAACCATCGCCCGGAGTCACCTAGTGCAG”, the binding signal was 10000 fluorescence intensity (a.u.). As to “CTGATGTGATTACGTCTATCCAGTATAATCCCTCTGGTTTCGGAGTCACCTAGTGCAG”, the binding signal was 31700 fluorescence intensity (a.u.). In the case of “TACCTCGCGACTAATTGGGCCTCCACTAACACCTAGATTCCGGAGTCACCTAGTGCAG”, the binding signal was 4340 fluorescence intensity (a.u.).

In the case of “TGTGAAAATGGATAATTAAGGGATCCCAAAGACCCATAAGCGGAGTCACCTAGTGCAG”, the binding signal is 10800 fluorescence intensity (a.u.).

On to “GTTGAACTTATTCCAATCAAGGATCACGCATTCACGTTCACGGAGTCACCTAGTGCAG”, for which the binding signal is 14100 fluorescence intensity (a.u.). For “TAAAACTTATTTCTTGATAGATCAATCCCAGATTACAATGCGGAGTCACCTAGTGCAG”, the binding signal is 8210 fluorescence intensity (a.u.). The figure for “CGACTGGATTGAAGCATTTTCTGCCTAGCTGTCTGTCTCTCGGAGTCACCTAGTGCAG” is 10100 fluorescence intensity (a.u.); for “CCTGATTGCGTGTTGATTTGACAATATGGTGCTACAGTAACGGAGTCACCTAGTGCAG” it is 54300 fluorescence intensity (a.u.). The figure for “TCTAATTACTTCATGATTTGATAATTTGGTGTTACAGTAACGGAGTCACCTAGTGCAG” is 52400 fluorescence intensity (a.u.); for “AATTTCTTGTTCAATCATTTCATATATATATACATGTAGGCGGAGTCACCTAGTGCAG” it is 6120 fluorescence intensity (a.u.). On to “ATTAATTGATTGGATTGGTTGTGTGCATTATTTCATCTAACGGAGTCACCTAGTGCAG”, for which the binding signal was 65200 fluorescence intensity (a.u.). As for “GATCTAATTTGAAATGTGATAAATTGTTTTCAATAAATGGCGGAGTCACCTAGTGCAG”, the binding signal is 27700 fluorescence intensity (a.u.). The value for “GGTTGATTGTGAAGTTAATTATTTAACATCTCAATTATAACGGAGTCACCTAGTGCAG” was 32800 fluorescence intensity (a.u.). The figure for “CCTAATTACTCCATGATTTGATAATATGACGCTACAGTAACGGAGTCACCTAGTGCAG” is 25000 fluorescence intensity (a.u.); for “CCTAATTGCGTCATGATTTGACAATGTAGTGCTACAGTAACGGAGTCACCTAGTGCAG” it is 50800 fluorescence intensity (a.u.); for “CCTAATTGCACCATGATTTGATAATGTTGTGCTACAGTAACGGAGTCACCTAGTGCAG” it is 42600 fluorescence intensity (a.u.). The figure for “AGTCTAATTGAGTGATTGTATACATGTTCAATGTTCATGGCGGAGTCACCTAGTGCAG” is 65300 fluorescence intensity (a.u.); for “TTCATTAATTGATTATTACTAGTAGGGATGGTTGGTTCAACGGAGTCACCTAGTGCAG” it is 30700 fluorescence intensity (a.u.); for “CATGATTTGACAATATGGTGATACAGTAAATATTTGCTAACGGAGTCACCTAGTGCAG” it is 40600 fluorescence intensity (a.u.). As to “GTTGTATGATTGACACTAGATCGAGAAAAGGTGCGACAAACGGAGTCACCTAGTGCAG”, the binding signal was 23500 fluorescence intensity (a.u.). The figure for “CTTTAAATTTTAACTTTTGCATTGGCTTATTAGACCAACTCGGAGTCACCTAGTGCAG” is 4620 fluorescence intensity (a.u.). The value for “GAAATTACATATGACAAATCCAGAATTTTGATGGAGTGGTCGGAGTCACCTAGTGCAG” was 6770 fluorescence intensity (a.u.); that for “TGCTCAATCACACACACACACGCGTGTAATATTAAGATTTCGGAGTCACCTAGTGCAG” was 10500 fluorescence intensity (a.u.). The figure for “TAGATTGATCGGACTAACCACCCCATTTTACACCATTTGCCGGAGTCACCTAGTGCAG” is 20900 fluorescence intensity (a.u.); for “ATGTAAATCAATTGTTTAGTGTTGGATCTATAAGCAACATCGGAGTCACCTAGTGCAG” it is 4370 fluorescence intensity (a.u.); for “TCTAATTGAAATTATTGTGTTTATGTATAAAGACAAATACCGGAGTCACCTAGTGCAG” it is 24900 fluorescence intensity (a.u.).

With “TTTGATTTGTTAATCCAGCTAGTCGTGGGGAATAGTGAAGCGGAGTCACCTAGTGCAG”, the binding signal was 42700 fluorescence intensity (a.u.). The figure for “CTTTAATTGGTGCTTGTTAAACCTCTTAGTGCTTGTTAAACGGAGTCACCTAGTGCAG” is 29200 fluorescence intensity (a.u.); for “AATCCTAATTATAAGATTTAAGACCTTTCTCTTCACTTCACGGAGTCACCTAGTGCAG” it is 9800 fluorescence intensity (a.u.). The figure for “AGTTGATTGGTAAAGTGACATGCTTGAACACTGTTGGAGCCGGAGTCACCTAGTGCAG” is 54000 fluorescence intensity (a.u.); for “CATTGTCATCCTGAGTAGATTGCCAATTATATGGGTTTGGCGGAGTCACCTAGTGCAG” it is 6170 fluorescence intensity (a.u.); for “CCAATTTAATAAAATAAATTGATACTATAAATATTACAATCGGAGTCACCTAGTGCAG” it is 9090 fluorescence intensity (a.u.). The value for “GAATTAGCTTGATTGACAGAAACAAATGGCTACAACTACACGGAGTCACCTAGTGCAG” was 50600 fluorescence intensity (a.u.). As to “CAACAGGATTGGAAGTGATCAGAGACAGGCAATGAAATCCCGGAGTCACCTAGTGCAG”, the binding signal was 8460 fluorescence intensity (a.u.). The value for “ACACTTGGAGATTGGTAATAGATTACAGAAAGTTGAATGCCGGAGTCACCTAGTGCAG” was 14300 fluorescence intensity (a.u.); that for “ATTGCAGATTGATTTATCTCGTCAAGATTGATGAGCATGCCGGAGTCACCTAGTGCAG” was 63500 fluorescence intensity (a.u.); that for “GAAAATTAGTAGAGAACTAATTAGGGATAAAGTCATTATTCGGAGTCACCTAGTGCAG” was 13000 fluorescence intensity (a.u.).
